Each structure is given as a SMILES string. “And” between values parts separate entries of the source, which are not always exact repeats. Equal entries are not always repeated. About 83,000 compounds went through this panel and 20% of them were active in at least one assay; those are over-represented in the sample as a whole.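 In brief: 96-well plates, 48 h treatment, single concentration, percent growth endpoint.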 The source made the active and inactive calls.

From PubChem BioAssay (NCI) come the findings set out here.

The first assay concerns HCT-15 colon. Nature of the assay: NCI-60 one-dose screen, 48 h (100 = growth as untreated, 0 = no growth, -100 = all killed). The note with it: 0.25 µM. The procedure: Growth inhibition of the HCT-15 human tumor cell line is measured as a screen for anti-cancer activity. Cells are grown in 96 well plates and exposed to the test compound for 48 hours. Compounds are tested at a single concentration, which is 10^-5 M for most compounds. The reported endpoint is percent growth (GI% or GIPRCNT), where numbers from 0 - 100% represent growth inhibition, and numbers from -100% - 0 represent cell death. For example, a value of 40 represents 60% growth inhibition. A value of 0 means no net growth occurred over the course of the experiment. A value of -40 indicates 40% of cells at the beginning of the experiment died by the end of the experiment. A value of -100 means all cells are dead at the end of the experiment.
NCI-60 Human Tumor Cell Lines Screen was performed using the standard one-dose NCI protocol, which is described in more detail at https://dtp.cancer.gov/discovery_development/nci-60/default.htm.
Compounds with GIPRCNT values below 10 were considered active. Activity score was based on GIPRCNT using the following formula: […]
Score is 0 for GIPRCNT values of 100 or above, 50 for GIPRCNT values of 0, and 100 for GIPRCNT values of -100.
Take `CCCCCCCCCCCCCCCc1ccc(Cl)c(O)c1Cl` (tested in a mixture with another compound): the growth was 76.6% (inactive).

The same assay, now with this note: 10 µM.
Consider `CCCCCCCCCCCCCCCc1ccc(Cl)c(O)c1Cl` (tested in a mixture with another compound), for which the growth is 109% (inactive).

For `CCc1ccccc1-n1c(N)c(C#N)c(-c2ccc(OC)c(OC)c2)c(C#N)c1=O`, the growth was 101% (inactive).

Still in this assay, the particulars now being: 10 µM unless noted.
Regarding `NCCSC(C[N+](=O)[O-])c1ccccc1Cl` (stereo not given), the growth is 22.4% (inactive).

As to `COc1ccc2cc3[n+](cc2c1OC)CCc1cc2c(cc1-3)OCO2`, the growth was 105% (inactive) and 93.4% (inactive).

`O=C(N/N=C/c1ccc2c(c1)OCO2)c1ccncc1`: the growth is 106% (inactive) and 104% (inactive).

With `Cc1cc(N=Nc2ccc(C)c(N=Nc3cc(C)c(N)cc3N)c2)c(N)cc1N`, the growth was 95.9% (inactive) and 44.3% (inactive).

For the compound `Nc1nc(SC/C=C/CCl)c2[nH]cnc2n1`, the growth is 104% (inactive) and 94.2% (inactive).

`C/C(=N\NC(=O)c1ccncc1)c1ccccc1O`: the growth is 22.8% (inactive) and 23.3% (inactive).

As to `Cn1c(=O)c2[nH]c(CCCCCCCCc3nc4ccccc4[nH]3)nc2n(C)c1=O`, the growth was 80.1% (inactive) and 96.1% (inactive).

In the case of `Cc1n[nH]c(=O)n(/N=C\c2c[nH]c3ccccc23)c1=O`, the growth was 105% (inactive).

Turning to `Nc1cc2c(cc1N)-c1ccccc1C2`, the growth is 85.9% (inactive) and 94.3% (inactive).

`Cc1c(Cl)cccc1NCN1C(=O)c2ccccc2C1=O`: the growth was 98.4% (inactive).

In the case of `CCOc1ccc2c(S(=O)(=O)O)cccc2c1[N+](=O)[O-]`, the growth is 103% (inactive) and 108% (inactive).

Consider `COc1ccc(S(=O)(=O)N2CCOCC2)cc1NC(=O)c1[nH]c(C)c2c1CCCCC2=O`, for which the growth is 104% (inactive) and 26.9% (inactive).

`CCN(CC)CCCC(C)Nc1cnc(C(=O)Nc2cc(F)cc3cccnc23)cn1` (stereo not given): the growth was 24.5% (inactive) and -32.9% (active).

As for `S=C(S)N1CCCC1`, the growth was 107% (inactive).

Turning to `CC(C)C(=O)Nc1ccc([N+](=O)[O-])c(C(F)(F)F)c1`, the growth is 94% (inactive) and 100% (inactive).

Consider `Nc1ccccc1SC1CC(=O)N(c2cccc3ccccc23)C1=O` (stereo not given), for which the growth is 99% (inactive).

On to `CC(=O)c1ccccc1O`, for which the growth was 112% (inactive) and 105% (inactive) and 223% (inactive).

In the case of `CC(=O)C(/C=N/C(N)=O)=C(/C)O`, the growth was 104% (inactive).

`NC(=S)NS(=O)(=O)c1ccc(N)cc1`: the growth was 96.8% (inactive).

In the case of `CC[N+](CC)(CC(=O)Nc1c(C)cccc1C)Cc1ccccc1`, the growth is 88.6% (inactive) and 104% (inactive).

As to `CCN(CC)CCNc1ccc(C)c2sc3ccccc3c(=O)c12` (tested in a mixture with another compound), the growth is 14.5% (inactive) and 14.2% (inactive).

Consider `COc1ccc2nc(Cl)cc(C)c2c1`, for which the growth is 99.2% (inactive) and 101% (inactive).

Turning to `NC(=O)NO`, the growth is 106% (inactive) and 72.2% (inactive).

For the compound `Oc1ccccc1/C=N\NC(=S)N/N=C/c1ccccc1O`, the growth was 19.1% (inactive) and 22.4% (inactive).

For `CC1(c2ccc3ccccc3c2)CCC(=O)O1` (stereo not given), the growth was 107% (inactive).

For the compound `CCN(CC)CCCC(CNc1ccnc2cc(Cl)ccc12)c1ccc(Cl)cc1` (stereo not given), the growth is -29.5% (active) and 5.81% (active).

On to `Cc1cccc(/C=C\C(=O)c2ccccc2)c1`, for which the growth is 89% (inactive) and 101% (inactive).

As for `O=C(Nc1ccc([N+](=O)[O-])cc1Cl)c1cc(Cl)ccc1O`, the growth was -3.38% (active) and 0.947% (active).

Take `CCNC(=O)Nc1ccc(-c2nc3c(c(N4CCOC[C@@H]4C)n2)CCN(C2COC2)C3)cc1`: the growth is 60.3% (inactive) and 15.9% (inactive).

For the compound `Nc1ccc2ccc(N)cc2c1`, the growth is 74.4% (inactive).

For `CCN(CC)CCc1nc(-c2ccccc2)no1`, the growth is 78.8% (inactive) and 111% (inactive).

As to `NS(=O)(=O)c1cc2c(cc1Cl)NC(C(Cl)Cl)NS2(=O)=O` (stereo not given), the growth was 95.3% (inactive) and 101% (inactive).

For the compound `CN(C)c1ccc2nc3ccc(N)cc3[n+](-c3ccccc3)c2c1`, the growth was 90.7% (inactive) and 18.7% (inactive).

Consider `Oc1c(Cl)cc(Cl)cc1Sc1cc(Cl)cc(Cl)c1O`, for which the growth was 8.23% (active) and 78.1% (inactive).

Regarding `N/C(=N\N=C\c1ccc2c(c1)OCO2)N/N=C\c1ccc2c(c1)OCO2`, the growth is 103% (inactive) and 93.7% (inactive).

Consider `O=C1NC(=O)C2(CCc3ccccc32)N1` (stereo not given), for which the growth is 104% (inactive) and 108% (inactive).

Still in this assay, the particulars now being: 100 µM.
Take `CCc1ccccc1-n1c(N)c(C#N)c(-c2ccc(OC)c(OC)c2)c(C#N)c1=O`: the growth was 81.2% (inactive).
